Inconclusive results are not listed. Activity calls are given as the source filed them. Unless noted, the call rests on the fitted dose curve; in most records, active means well fitted curve in the direction sought with a large enough effect; inconclusive means small, poorly fitted or top-dose-only effect, or another doubt; inactive means no such curve, though single readings can be large; an effect the other way counts as inactive or inconclusive.
Key:
[1] = Cytometric Cell-Based qHTS for Inhibitors of the mTORC1 Signaling Pathway in MEF (Tsc2-/-, p53-/-) Cells (AID 2660);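 further: Tsc2 and p53 null MEFs carrying empty vector with compound for 24 h; percent of cells above a phospho-rpS6 to PI ratio cutoff in each well; series mostly up to about 38 µM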
How it was run: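 Immunofluorescence qHTS of rpS6 Ser235/236 phosphorylation: MEFs (Tsc2-/-, p53-/-) treated 24 h, 37 C, in DMEM + 10% FBS. Alexa-488 signal normalized to PI count, referenced to rapamycin (7.5 nM) and DMSO; PI cell number recorded for viability.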

[2] = High Content Imaging Cell-Based qHTS for Inhibitors of the mTORC1 Signaling Pathway in MEF (Tsc2-/-, p53-/-) Cells (AID 2666);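 further: percent of cells scored positive for phospho-rpS6 Ser235/236 immunostaining by imaging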
How it was run: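 MEF Tsc2-/- p53-/- (empty vector), DMEM/10% FBS; cpd 24 h 37 °C; PFA fix, Alexa-488 p-rpS6 S235/236 Ab, Hoechst; imaged; rapamycin-defined inhibition; % positive cells/well.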

[3] = High Content Imaging Cell-Based qHTS for Inhibitors of the mTORC1 Signaling Pathway in MEF Cells (AID 2667);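 further: Tsc2-/- p53-/- MEFs stably re-expressing wild-type Tsc2 exposed 24 h; series mostly up to about 38 µM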
How it was run: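 Read-out is the share of phospho-rpS6-positive cells per well, from Hoechst-normalized Alexa-488 Ser235/236 staining imaged on IN Cell. Cells: WT Tsc2-expressing Tsc2-/-, p53-/- MEFs exposed to compound for 24 hrs.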

[4] = Cytometry Cell-Based qHTS for Inhibitors of the mTORC1 Signaling Pathway in MEF cells (AID 2668);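 further: Tsc2-/- p53-/- mouse embryonic fibroblasts stably re-expressing wild-type Tsc2; percent cells positive for phospho-rpS6 Ser235/236 relative to propidium iodide stain; series mostly up to about 38 µM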
How it was run: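 Pathway inhibition in WT Tsc2-rescued Tsc2-/-, p53-/- MEFs is measured as the Alexa-488 phospho-rpS6 to propidium iodide intensity ratio after 24 hrs of compound at 37 degree Celsius. PI-stained cell number gives viability.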

[5] = target: Ubiquitin carboxyl-terminal hydrolase 2 (Homo sapiens) (UniProt O75604); assay: qHTS Validation Assay for Inhibitors of Ubiquitin-specific Protease USP2a Using CHOP2 as the Reporter (AID 463106)
How it was run: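 Fluorescence read-out at Ex 485nm/Em 531nm after 60min RT, following addition of 25nM Ub-CHOP2 plus 25nM reporter substrate to USP2 core (10nM) pretreated 30min with compound. Data normalized to NEM full inhibition; concentration-response curves fitted.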

[6] = target: DNA polymerase III PolC-type (Bacillus subtilis (strain 168)) (UniProt P13267); assay: qHTS Validation Assay for the Inhibitors of DNA Replication in Gram-Positive Bacteria (AID 485295);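 further: reconstituted holoenzyme with PolC plus beta clamp SSB and primase; PicoGreen fluorescence of double-stranded DNA made on primed circular M13 template; series mostly up to about 57 µM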
How it was run: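 Primed replication of single-stranded M13Gori by a four-protein B. subtilis holoenzyme is measured at room temperature. Double-stranded product is quantified by PicoGreen fluorescence after an EDTA stop; inhibition is scaled between DMSO and EDTA controls.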

[7] = target: Tumor susceptibility gene 101 protein (Homo sapiens) (UniProt Q99816); assay: qHTS Validation Assay for Iinhibitors of HIV-1 Budding by Blocking the Interaction of PTAP/TSG101 (AID 485342; calls by dose curve)
How it was run: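 Fluorescence anisotropy measured PTAP-Tsg101 interaction. Final concentrations were 10 uM protein domain and 50 nM labeled peptide, equilibrated 20 min at room temperature.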

[8] = target: Beta-2 adrenergic receptor (Homo sapiens) (UniProt P07550); assay: qHTS validation assay of beta-arrestin-biased ligands of beta2-adrenergic receptor (AID 485366)
How it was run: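 Agonism was measured as beta-arrestin recruitment to recombinant beta2-AR, releasing tTA to drive luciferase. Cells were exposed for 18 hr at 37 degrees C to a series up to 46 microM. %Activity from corrected luminescence gave concentration-response curves.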

[9] = target: Thioredoxin reductase 1, cytoplasmic (Rattus norvegicus) (UniProt O89049); assay: qHTS Assay for Inhibitors of Mammalian Selenoprotein Thioredoxin Reductase 1 (TrxR1) (AID 488773); conditions: Potency: inhibition;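 further: drop in NADPH fluorescence over an 8 min run after selenite addition; series mostly up to about 57 µM; nearly all actives have a fitted effect of over 40% in size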
How it was run: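 Inhibition is scored from the loss of NADPH fluorescence between first and last reads of an 8-min kinetic run. Selenite (400 uM) was the substrate, added after 15 min compound preincubation at room temperature.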

[10] = Validation screen for inhibitors of Lassa infection (AID 463096; calls by dose curve)
[11] = qHTS Validation Assay to Find Inhibitors of Chronic Active B-Cell Receptor Signaling (AID 485345; active means well fitted curve in the direction sought with a large enough effect in the main read-out, with a control signal flat, not every such curve was filed as active)
How it was run: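 TMD8 ABC-DLBCL cells stably carrying doxycycline-inducible IkappaBalpha–green luciferase fusion plus unfused red luciferase; compounds 46 uM to 3 nM, 4 h at 37C with doxycycline. Corrected green/red luminescence ratio normalized to 10 uM MG-132 and basal cell wells; curves fitted.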

[12] = target: ATP-dependent 6-phosphofructokinase (Trypanosoma brucei brucei) (UniProt O15648); assay: qHTS Validation Assay to Find Inhibitors of T. brucei phosphofructokinase (AID 485368); further: potency means the concentration at half of the fitted maximal effect
How it was run: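 ADP-Glo luminescence, two-step: residual ATP depleted, then ADP converted to ATP for luciferase. Enzyme 1.25 nM, F6P 0.5 mM, ATP 0.1 mM, pH 8.0 TEA buffer, 45 min RT. Curves fitted and classed by quality and efficacy.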

[13] = Quantitative high throughput screen for delayed death inhibitors of the malarial parasite plastid, 48 hour incubation (AID 488752); further: nearly all actives have a fitted effect of over 65% in size
How it was run: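 Cultures: infected erythrocytes at final 2% hematocrit and 0.1% parasitemia in Albumax-supplemented RPMI. Parasites express integrated firefly luciferase. Incubation with compound lasts 48 h before luminescent detection of remaining reporter activity.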

[14] = target: Thioredoxin reductase 1, cytoplasmic (Rattus norvegicus) (UniProt O89049); assay: qHTS Assay for Substrates of Mammalian Selenoprotein Thioredoxin Reductase 1 (TrxR1) (AID 488772);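 further: series mostly up to about 57 µM; a drop in NADPH fluorescence below the no-compound background marks a TrxR1 substrate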
How it was run: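 In this dual-purpose format, potential substrates are identified from the first fluorescence read after selenite addition, not from the 8-minute delta. Rat enzyme is preincubated with NADPH and then with compound at ~22 deg C.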

[15] = target: M-phase phosphoprotein 8 (Homo sapiens) (UniProt Q99549); assay: qHTS Validation Assay for Inhibitors for MPP8 Chromodomain Interactions with Methylated Histone Tails (AID 488949); further: nearly all actives have a fitted effect of over 55% in size; further: potency means the concentration at half of the fitted maximal effect
How it was run: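 Disruption of the preformed MPP8–trimethyl-H3K9 peptide complex (both 50 nM, 30 min, RT) is measured after 30 min compound exposure, using AlphaScreen proximity beads; aurintricarboxylic acid titration serves as plate control.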

[16] = target: Flap endonuclease 1 (Homo sapiens) (UniProt P39748); assay: qHTS Validation Assay for the Inhibitors of Human Flap endonuclease 1 (FEN1) (AID 488816)
How it was run: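 Enzyme reagent 10 nM; cpds pinned; 15 min RT preinc.; substrate 50 nM final; reads t=0 and 15 min; no-enzyme buffer wells as neg. control; normalized data, 4-parameter Hill fit.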

[17] = Validation screen for small molecules that induce DNA re-replication in MCF 10A normal breast cells (AID 463097); further: nearly all actives have a fitted effect of over 60% in size
How it was run: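 DNA re-replication was detected as a rise in nuclei with elevated Hoechst fluorescence after a 48 hr compound exposure of MCF 10A cells at 37 C.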

[18] = Quantitative high throughput screen for delayed death inhibitors of the malarial parasite plastid, 96 hour incubation (AID 488745); further: nearly all actives have a fitted effect of over 70% in size; further: potency means the concentration at half of the fitted maximal effect
How it was run: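 Two-generation (96 h) exposure of luciferase-reporter P. falciparum in erythrocytes, 2% hematocrit, 0.1% parasitemia final, 37 C, 5% CO2, RPMI 1640 with 0.5% Albumax. Growth inhibition scored by reduced luminescence.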

Measured: Potency

DNA polymerase III PolC-type (Bacillus subtilis (strain 168)), sequence (P13267 whole entry, looked up): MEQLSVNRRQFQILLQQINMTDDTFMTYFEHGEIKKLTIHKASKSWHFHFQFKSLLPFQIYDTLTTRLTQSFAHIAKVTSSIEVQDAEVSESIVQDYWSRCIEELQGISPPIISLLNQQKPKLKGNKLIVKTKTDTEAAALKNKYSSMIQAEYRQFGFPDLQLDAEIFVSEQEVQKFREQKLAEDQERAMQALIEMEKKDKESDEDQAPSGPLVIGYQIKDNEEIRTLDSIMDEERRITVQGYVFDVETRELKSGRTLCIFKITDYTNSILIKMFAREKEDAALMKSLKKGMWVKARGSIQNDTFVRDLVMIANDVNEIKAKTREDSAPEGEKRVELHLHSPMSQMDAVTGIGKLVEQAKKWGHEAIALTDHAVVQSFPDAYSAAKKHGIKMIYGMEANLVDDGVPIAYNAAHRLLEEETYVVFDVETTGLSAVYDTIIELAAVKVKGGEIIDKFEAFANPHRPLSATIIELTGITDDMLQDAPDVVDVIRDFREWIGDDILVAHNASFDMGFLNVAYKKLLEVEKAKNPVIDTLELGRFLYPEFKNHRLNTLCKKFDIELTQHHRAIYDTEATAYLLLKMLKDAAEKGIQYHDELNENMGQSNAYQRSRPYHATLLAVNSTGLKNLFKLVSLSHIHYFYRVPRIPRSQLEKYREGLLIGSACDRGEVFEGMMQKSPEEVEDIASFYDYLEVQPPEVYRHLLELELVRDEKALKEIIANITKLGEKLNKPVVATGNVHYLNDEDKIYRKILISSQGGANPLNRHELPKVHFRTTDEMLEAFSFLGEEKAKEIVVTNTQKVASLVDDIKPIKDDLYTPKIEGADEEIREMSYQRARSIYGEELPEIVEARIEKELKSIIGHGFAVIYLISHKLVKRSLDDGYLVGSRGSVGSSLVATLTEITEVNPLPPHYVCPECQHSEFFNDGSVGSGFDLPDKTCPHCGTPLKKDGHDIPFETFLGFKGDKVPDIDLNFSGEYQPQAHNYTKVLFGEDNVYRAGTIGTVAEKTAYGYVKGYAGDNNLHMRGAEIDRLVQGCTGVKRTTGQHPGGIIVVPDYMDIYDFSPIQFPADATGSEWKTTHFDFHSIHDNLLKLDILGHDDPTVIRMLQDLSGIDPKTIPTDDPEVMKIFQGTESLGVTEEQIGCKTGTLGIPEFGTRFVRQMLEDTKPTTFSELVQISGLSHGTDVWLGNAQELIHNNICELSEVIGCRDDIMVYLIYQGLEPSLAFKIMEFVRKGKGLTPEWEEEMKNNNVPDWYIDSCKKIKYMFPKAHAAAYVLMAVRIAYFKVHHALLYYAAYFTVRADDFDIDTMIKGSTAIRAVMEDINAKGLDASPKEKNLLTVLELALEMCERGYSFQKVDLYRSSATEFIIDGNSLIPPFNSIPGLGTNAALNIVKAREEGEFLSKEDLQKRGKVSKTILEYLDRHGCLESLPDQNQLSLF
M-phase phosphoprotein 8 (Homo sapiens), sequence (Q99549 whole entry, looked up): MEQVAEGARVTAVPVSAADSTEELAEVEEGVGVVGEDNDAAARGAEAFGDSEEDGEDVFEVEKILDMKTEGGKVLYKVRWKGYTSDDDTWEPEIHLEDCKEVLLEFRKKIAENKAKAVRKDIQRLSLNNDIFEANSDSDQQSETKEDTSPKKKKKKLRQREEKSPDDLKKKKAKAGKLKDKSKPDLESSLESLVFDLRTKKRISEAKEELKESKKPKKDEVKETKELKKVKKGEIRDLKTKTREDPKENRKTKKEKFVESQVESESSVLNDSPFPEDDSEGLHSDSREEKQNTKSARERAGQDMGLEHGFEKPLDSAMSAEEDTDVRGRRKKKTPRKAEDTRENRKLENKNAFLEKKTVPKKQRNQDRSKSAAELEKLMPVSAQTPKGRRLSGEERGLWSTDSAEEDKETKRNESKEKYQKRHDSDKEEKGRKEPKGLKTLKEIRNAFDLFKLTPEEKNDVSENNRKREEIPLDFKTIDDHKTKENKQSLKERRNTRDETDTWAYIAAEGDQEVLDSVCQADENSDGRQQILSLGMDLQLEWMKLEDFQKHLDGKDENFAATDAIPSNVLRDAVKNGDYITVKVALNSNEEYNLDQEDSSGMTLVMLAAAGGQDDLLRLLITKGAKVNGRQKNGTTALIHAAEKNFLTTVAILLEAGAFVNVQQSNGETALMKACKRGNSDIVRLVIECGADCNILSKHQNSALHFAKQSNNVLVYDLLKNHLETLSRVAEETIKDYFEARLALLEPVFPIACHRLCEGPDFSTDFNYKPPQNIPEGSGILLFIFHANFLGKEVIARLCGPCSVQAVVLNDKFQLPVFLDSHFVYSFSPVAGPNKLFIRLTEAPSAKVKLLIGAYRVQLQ
Beta-2 adrenergic receptor (Homo sapiens), sequence (P07550 whole entry, looked up): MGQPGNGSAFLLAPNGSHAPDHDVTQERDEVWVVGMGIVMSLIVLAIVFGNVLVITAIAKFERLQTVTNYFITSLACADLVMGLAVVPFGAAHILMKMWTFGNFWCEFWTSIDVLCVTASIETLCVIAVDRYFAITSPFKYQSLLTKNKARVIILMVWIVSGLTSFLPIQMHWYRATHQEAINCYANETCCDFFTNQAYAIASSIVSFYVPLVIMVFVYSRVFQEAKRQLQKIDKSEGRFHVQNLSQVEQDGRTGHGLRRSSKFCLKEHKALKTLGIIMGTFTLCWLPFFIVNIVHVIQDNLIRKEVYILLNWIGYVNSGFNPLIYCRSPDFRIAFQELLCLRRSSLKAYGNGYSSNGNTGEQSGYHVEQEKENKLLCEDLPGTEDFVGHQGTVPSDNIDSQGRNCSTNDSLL
Thioredoxin reductase 1, cytoplasmic (Rattus norvegicus), sequence (O89049 whole entry, looked up): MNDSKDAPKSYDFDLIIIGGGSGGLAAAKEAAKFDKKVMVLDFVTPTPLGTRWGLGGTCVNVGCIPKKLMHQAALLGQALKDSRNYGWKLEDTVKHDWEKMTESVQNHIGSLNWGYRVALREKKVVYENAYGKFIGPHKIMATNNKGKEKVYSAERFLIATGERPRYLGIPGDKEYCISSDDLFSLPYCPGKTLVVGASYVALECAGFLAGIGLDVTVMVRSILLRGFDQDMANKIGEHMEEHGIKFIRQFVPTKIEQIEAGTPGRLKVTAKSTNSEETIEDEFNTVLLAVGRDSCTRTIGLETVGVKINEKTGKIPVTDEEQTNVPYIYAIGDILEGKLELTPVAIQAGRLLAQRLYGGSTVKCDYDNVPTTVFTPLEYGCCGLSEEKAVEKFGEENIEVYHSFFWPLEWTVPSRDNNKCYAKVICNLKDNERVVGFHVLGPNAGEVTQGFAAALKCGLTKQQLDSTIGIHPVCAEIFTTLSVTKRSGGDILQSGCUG
Flap endonuclease 1 (Homo sapiens), sequence (P39748 whole entry, looked up): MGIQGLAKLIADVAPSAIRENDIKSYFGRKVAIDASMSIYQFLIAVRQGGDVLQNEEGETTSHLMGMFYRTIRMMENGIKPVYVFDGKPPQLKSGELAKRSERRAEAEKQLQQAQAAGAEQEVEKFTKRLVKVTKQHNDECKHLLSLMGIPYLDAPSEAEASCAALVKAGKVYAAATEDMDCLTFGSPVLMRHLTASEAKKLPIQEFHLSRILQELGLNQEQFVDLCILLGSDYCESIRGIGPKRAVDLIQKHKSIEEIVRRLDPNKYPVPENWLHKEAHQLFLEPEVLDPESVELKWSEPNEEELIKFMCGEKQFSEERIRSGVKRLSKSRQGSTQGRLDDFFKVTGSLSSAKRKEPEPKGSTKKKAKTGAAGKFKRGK
Tumor susceptibility gene 101 protein (Homo sapiens), sequence (Q99816 whole entry, looked up, the tested form may be a part): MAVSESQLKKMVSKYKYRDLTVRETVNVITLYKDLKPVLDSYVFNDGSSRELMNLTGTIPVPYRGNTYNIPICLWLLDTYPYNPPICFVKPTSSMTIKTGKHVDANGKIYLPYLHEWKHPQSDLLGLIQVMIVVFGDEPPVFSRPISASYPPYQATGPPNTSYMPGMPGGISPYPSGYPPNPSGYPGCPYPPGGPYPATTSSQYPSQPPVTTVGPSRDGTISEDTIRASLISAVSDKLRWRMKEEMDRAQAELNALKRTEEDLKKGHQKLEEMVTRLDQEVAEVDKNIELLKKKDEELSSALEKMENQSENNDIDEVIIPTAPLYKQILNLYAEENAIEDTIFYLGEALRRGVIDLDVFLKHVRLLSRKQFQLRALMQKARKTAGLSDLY
ATP-dependent 6-phosphofructokinase (Trypanosoma brucei brucei), sequence (O15648 whole entry, looked up): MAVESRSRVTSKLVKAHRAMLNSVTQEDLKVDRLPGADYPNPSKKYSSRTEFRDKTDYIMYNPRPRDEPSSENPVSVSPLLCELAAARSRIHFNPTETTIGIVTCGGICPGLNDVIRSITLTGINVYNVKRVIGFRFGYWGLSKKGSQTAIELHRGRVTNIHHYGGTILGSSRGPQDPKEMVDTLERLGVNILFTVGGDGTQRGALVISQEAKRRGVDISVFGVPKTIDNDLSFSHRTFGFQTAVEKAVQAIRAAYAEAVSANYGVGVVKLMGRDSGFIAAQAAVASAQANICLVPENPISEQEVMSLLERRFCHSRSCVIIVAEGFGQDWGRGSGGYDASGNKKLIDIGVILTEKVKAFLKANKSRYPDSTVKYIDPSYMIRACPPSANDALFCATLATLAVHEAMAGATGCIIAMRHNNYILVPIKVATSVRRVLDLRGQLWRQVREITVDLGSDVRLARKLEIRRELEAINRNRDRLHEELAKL

COc1ccc2c(c1O)-c1cccc3c1[C@@H](C2)N(C)CC3
inactive: [1] | [2] | [3] | [4] | [5] | [6] | [7] | [8] | [9]

C[Se]C[C@H](N)C(=O)O
not listed: [5] | [16] | [17] | [18]
inactive: all other assays above

C/C(O)=C(\C#N)C(=O)Nc1cc(Br)ccc1Br
not listed: [9] | [11] | [12] | [15] | [17] | [18]
inactive: all other assays above

CN1CCc2cccc(Cl)c2CC1
not listed: [7] | [9] | [12] | [16] | [17] | [18]
inactive: all other assays above

CCCN1CCC[C@@H](c2cccc(O)c2)C1
not listed: [10] | [13] | [14] | [16] | [17] | [18]
inactive: all other assays above

NC(=O)CI
active: [12] 19 µM | [15] 8.91 µM
not listed: [7] | [9] | [14] | [17] | [18]
inactive: all other assays above

C[N+]1(C)CCc2cc3c(cc2[C@H]1[C@@H]1OC(=O)c2c1ccc1c2OCO1)OCO3
not listed: [5] | [10] | [12] | [13] | [15] | [17] | [18]
inactive: all other assays above

Cc1cc([C@@H]2CCCN2C)on1
not listed: [9] | [10] | [12] | [13] | [17] | [18]
inactive: all other assays above

C#CCN[C@H](C)Cc1ccccc1
not listed: [7] | [14] | [16] | [17] | [18]
inactive: all other assays above

O=[N+]([O-])c1ccc2nc(N3CCNCC3)ccc2c1
not listed: [9] | [10] | [11] | [12] | [15] | [16] | [18]
inactive: all other assays above

CCCN(CCC)CCc1c[nH]c2ccc(C(N)=O)cc12
not listed: [5] | [7] | [9] | [10] | [15] | [17]
inactive: all other assays above

COc1ccc2c(c1)[C@@]13CCCC[C@H]1[C@@H](C2)NCC3
not listed: [5] | [10] | [11] | [13]
inactive: all other assays above

C[C@H](N)Cc1cccc(C(F)(F)F)c1
not listed: [10] | [13] | [17] | [18]
inactive: all other assays above

CN1C2CCC1CC(OC(c1ccccc1)c1ccccc1N)C2 (stereo not given)
not listed: [4] | [5] | [9] | [14] | [15]
inactive: all other assays above

CC(C)NP(=O)(NC(C)C)OP(=O)(NC(C)C)NC(C)C
not listed: [12] | [14] | [16] | [17] | [18]
inactive: all other assays above

COc1ccc2c(c1)C13CCCCC1C(C2)N(C)CC3 (stereo not given)
not listed: [9] | [12] | [15] | [17] | [18]
inactive: all other assays above

N=C(N)c1ccc(CS(=O)(=O)F)cc1
not listed: [10] | [13] | [17] | [18]
inactive: all other assays above

CC12NC(Cc3ccccc31)c1ccccc12 (stereo not given)
not listed: [5] | [7] | [12] | [17] | [18]
inactive: all other assays above

COc1ccc(CNC(=O)/C=C/c2ccc3[nH]cc(CCN(C)C)c3c2)cc1
active: [18] 11.7 µM
not listed: [5] | [13] | [17]
inactive: all other assays above

N[C@@H](Cn1oc(=O)[nH]c1=O)C(=O)O
inactive: [1] | [2] | [3] | [4] | [6] | [11] | [8] | [12] | [18] | [13]

— PubChem BioAssay (NCATS)
